# Experimental data published in PubChem BioAssay (NCATS).
# Where “and” joins values, the source holds several entries; their conditions need not be identical. Equal values may be shown once. Values without a mark were called inactive. Records with an inconclusive call do not appear. Calls of active or inactive are those of the source. The call rests on the fitted dose curve; in most records, active means well fitted curve in the direction sought with a large enough effect; inconclusive means small, poorly fitted or top-dose-only effect, or another doubt; inactive means no such curve, though single readings can be large; an effect the other way counts as inactive or inconclusive.
# Experiments:
# [1] = molecular target: Cytochrome P450 3A4 (Homo sapiens) (UniProt P08684); assay: qHTS Assay for Inhibitors and Substrates of Cytochrome P450 3A4 (AID 884); further: potency means the concentration at half of the fitted maximal effect; nearly all actives have a fitted effect of over 50% in size
# Cytochrome P450 3A4 (Homo sapiens), sequence (P08684 whole entry, looked up): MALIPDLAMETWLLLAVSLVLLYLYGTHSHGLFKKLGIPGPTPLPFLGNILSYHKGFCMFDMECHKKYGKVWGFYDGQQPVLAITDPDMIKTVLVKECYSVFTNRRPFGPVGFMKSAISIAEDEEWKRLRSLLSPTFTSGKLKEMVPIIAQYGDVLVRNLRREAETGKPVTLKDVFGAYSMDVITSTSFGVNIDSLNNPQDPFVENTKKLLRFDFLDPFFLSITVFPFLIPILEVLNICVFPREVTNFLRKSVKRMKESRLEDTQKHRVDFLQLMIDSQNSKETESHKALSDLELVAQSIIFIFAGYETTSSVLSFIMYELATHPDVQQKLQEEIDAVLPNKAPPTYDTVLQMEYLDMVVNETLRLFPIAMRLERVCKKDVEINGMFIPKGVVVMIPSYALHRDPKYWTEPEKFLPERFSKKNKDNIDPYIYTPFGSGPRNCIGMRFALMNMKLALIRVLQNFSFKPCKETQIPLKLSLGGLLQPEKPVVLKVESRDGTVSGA
# Method in brief: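 Luminescent readout of luciferin produced by CYP3A4 (20 nM) dealkylation of Luciferin-PPXE, 25 uM (its KM). NADPH-driven reaction ran 60 min at RT after 10 min compound preincubation; data scaled to 57 uM ketoconazole as 100% inhibition.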
# [2] = molecular target: Cytochrome P450 3A4 (Homo sapiens) (UniProt P08684); assay: qHTS Assay for Activators of Cytochrome P450 3A4 (AID 885); further: nearly all actives have a fitted effect of over 65% in size
# Method in brief: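 Using 20nM recombinant human CYP3A4 in potassium phosphate (200mM), substrate Luciferin-PPXE at 25uM, luminescent luciferin detection followed a 60-min RT NADPH reaction; data scaled to 57 uM ketoconazole.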
Compound,Potency [1],"activity change, positive = activation [2]",Potency [2]
C=CC[C@@H]1C=C[C@H](O/N=C(\C)CCN2CCc3nc(-c4ccccc4)c(-c4ccccc4)cc3C2)[C@H](CO)O1,3.98 µM (active),-81.8% [at 11.4 µM],
CCC1=C(OC(=O)N(CC)CC)N2C(=O)OC(=NCCc3c[nH]c4ccccc34)[C@]2(Cc2ccccc2)[C@H]2C1=CC[C@H]1C(=O)N(CC)C(=O)[C@H]12,2 µM (active),,inactive
CCC1=C(OC(=O)N(CC)CC)N2C(=O)OC(=NCCOC)[C@]2(Cc2ccccc2)[C@H]2C1=CC[C@H]1C(=O)N(CC)C(=O)[C@H]12,5.01 µM (active),,inactive
CC1(C)CC(=O)c2c(oc3cc4c(cc23)OCO4)C1,3.98 µM (active),,inactive
COC(=O)[C@@H]1C[C@H]2CC[C@H](O)C[C@H]2N1Cc1ccc(C(C)(C)C)cc1,5.01 µM (active),,inactive
CC(=O)OC[C@@H]1O[C@H](C/C=N\O[C@@H](C)c2cc(-c3c(C)cc(C)cc3C)no2)C=C[C@@H]1OC(C)=O,3.16 µM (active),-77.7% [at 11.4 µM],
CCC1=C(OC(=O)N(CC)CC)N2C(=O)OC(=NCC3CC3)[C@]2(C)[C@H]2C1=CC[C@H]1C(=O)NC(=O)[C@H]12,10 µM (active),,inactive
Cn1c(=O)c(C(=O)COC(=O)c2cc(-c3ccco3)nc3ccccc23)c(N)n(Cc2ccccc2)c1=O,12.6 µM (active),,inactive
CO[C@@H]1COC(=O)C/C=C\[C@H](C)[C@@H](NS(=O)(=O)c2ccc(C)cc2)COC(=O)C/C=C\[C@@H]1C,3.98 µM (active) and 3.16 µM (active),-70.4% [at 11.4 µM] and -70.5% [at 11.4 µM],
